Screens from PubChem.
HT1080-NT tox: qHTS for induction of synthetic lethality in tumor cells producing 2HG: qHTS for the HT-1080-NT fibrosarcoma cell line. 360,000 compounds, 1.6% hits. HT-1080-NT fibrosarcoma viability, CellTiter-Glo ATP luminescence, 48 h. Potency, µM (top dose mostly 46.1 µM), for the others: at the highest dose activity, negative = less viability, hits mostly cytotoxic;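 also: NT is the 2HG producing partner of a matched IDH1 knockdown line; 0% = DMSO-treated cells and -100% = media-only wells without cells; nearly all actives have a fitted effect of over 55% in size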
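Compounds were tested in concentration-response format on HT-1080-NT cells for 48 hours at 37 degrees C. Cell viability came from CellTiter-Glo luminescence; curves were classified by r2, response magnitude and activity.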
DT40 TDP1 CPT: qHTS for Inhibitors of human tyrosyl-DNA phosphodiesterase 1 (TDP1): qHTS in cells in presence of CPT; AID 686979, 2013; Potency, µM (series often up to 46.2 µM), for the others: at the top dose activity change, negative = growth inhibition, hits mostly inhibitors; 420,000 compounds, 12% hits; chicken DT40 Tdp1-/-;hTDP1 cells + 20 nM CPT, ATP luminescence, 48 h; also: % is scaled to controls: 0 for no effect and ±100 for the full control effect; nearly all actives have a fitted effect of over 55% in size
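Chicken DT40 Tdp1-/- cells stably complemented with human TDP1 were seeded at 400 cells/well in medium containing 20 nM camptothecin, exposed to pin-transferred compounds, and grown at 37 °C for at least 48 hr. Viability was read as ATP luminescence.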
TGFb SMAD3 inh: qHTS for Inhibitors of TGF-b; HepG2 CAGA-GFP TGF-b/SMAD3 reporter, GFP fluorescence, 18 h; TGF-beta stimulated, 500 pg/mL final; Potency, µM (top dose mostly 46.1 µM), inactives show top-dose activity, negative = inhibition, usual class: inhibitors; 410,000 compounds, 1.2% hits; also: % is scaled to controls: 0 for no effect and ±100 for the full control effect; nearly all actives have a fitted effect of over 65% in size
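Using HEPG2 CAGA-GFP reporter cells at 1000 cells/well, we pinned test compounds, stimulated with recombinant TGF-beta (500 pg/mL final) and measured total well GFP after 18 h.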
HepG2 viability: qHTS for Inhibitors of TGF-b: Cytotox Counterscreen; HepG2 CAGA-GFP viability, ATP luminescence, 18 h; 410,000 compounds, 0.76% hits; Potency, µM (doses to about 46.1 µM), for inactives: at the highest dose activity change, negative = cytotoxicity, hits mostly cytotoxic
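CellTiter-Glo luminescence gave cytotoxicity after 18 hours at 37 degrees C. The cells were HepG2 CAGA-GFP in 1% FBS DMEM, stimulated with 500 pg/mL TGF-beta after compound addition. %Activity was normalised to no-cell wells (complete cell-killing) and DMSO (no toxicity), and curves were fitted and classified.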
DT40 TDP1 no CPT: qHTS for Inhibitors of human tyrosyl-DNA phosphodiesterase 1 (TDP1): qHTS in cells in absence of CPT; 420,000 compounds, 15% hits; Potency, µM (top dose mostly 46.2 µM), for inactives: top-dose activity change, negative = growth inhibition, hits mostly inhibitors; DT40 Tdp1-/- hTDP1 cells, no CPT, ATP luminescence, 48 h; AID 686978, 2013; also: % is scaled to controls: 0 for no effect and ±100 for the full control effect; nearly all actives have a fitted effect of over 55% in size
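Growth kinetics read by CellTiter-Glo luminescence after ≥48 hr at 37 °C. Cells: DT40 Tdp1-/- stably carrying human TDP1, 400 per well, compound exposure in the absence of CPT (DMSO vehicle).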
HT1080 IDH1KD tx: qHTS for induction of synthetic lethality in tumor cells producing 2HG: qHTS for the HT-1080-IDH1KD cell line. 360,000 compounds, 2% hits. HT-1080 IDH1 knockdown viability, ATP luminescence, 48 h. Potency, µM (doses to about 46.1 µM), for the others: top-dose activity, negative = toxicity, most hits filed as cytotoxic. AID 686971, 2013;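 also: 0% = DMSO wells and -100% = cell-free medium wells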
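After a 2 h attachment period, IDH1KD HT-1080 cells took pin-transferred compound for 48 h at 37 °C; ATP-based luminescence after 10 min room-temperature reagent incubation reported viability.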
An asterisk follows results filed as active; ? = inconclusive; . = no result shown; ! = not active in a repeat; [ ] = another dose, or the depositor's remark. Only some compounds are listed: those with a hit (about 17% of all), similar ones and a draw of the others. Calls follow the shape of the dose curve; as a rule, active = well fitted curve in the direction sought with a large enough effect; inconclusive = small, poorly fitted or top-dose-only effect, or another doubt; inactive = no such curve, though single readings can be large; an effect the other way counts as inactive or inconclusive. Potency is read from the fitted curve at half-maximal effect.

SMILES | HT1080-NT tox | DT40 TDP1 CPT | TGFb SMAD3 inh | HepG2 viability | DT40 TDP1 no CPT | HT1080 IDH1KD tx
O=C(Nc1nc2n(n1)C(c1ccc(Cl)cc1)CC(c1ccc(Cl)cc1)N2)c1ccco1 (stereo unspecified) | 23.1µM* | ? | ? | -42.3% | ? | 23.1µM*
CCCn1c2ccccc2c2cnn(CC(=O)Nc3ccccc3OC)c(=O)c21 | . | 23.1µM* | ? | -25.0% | 14.6µM* | .
O=C(NCc1cccnc1)c1cn(-c2ccccc2)nc1-c1ccccc1 | -0.2% | 11.7% | 0.0% | 0.0% | -10.3% | -1.4%
CCOC(=O)c1c(-c2ccccc2)oc2ccc(N(C(C)=O)S(=O)(=O)c3ccc(C)cc3)cc12 | . | 8.2µM* | 0.8% | 0.4% | 10.3µM* | .
O=C(CSc1nnc(-c2ccc(Cl)cc2Cl)n1C1CCCCC1)N1CCCC1 | -0.9% | 23.1µM* | 9.8% | -13.2% | 20.6µM* | 1.9%[9.24 µM]
C=CCc1cccc(CNc2cnc3ccccc3c2)c1O | -12.7% | 6.51µM* | ? | -18.7% | 10.3µM* | -27.5%
Cc1ccc(NC(=O)Cn2c(O)c(N=NC(=O)c3ccncc3)c3ccccc32)cc1 | 13.8% | ? | -0.7% | -2.8% | -1.8% | 13.0%
CCCCNC(=S)Nc1cccc2cnccc12 | -21.4% | 13µM* | -10.6% | -21.7% | 23.1µM* | -19.5%
O=P(O)(O)C(O)(Cn1ccnc1)P(=O)(O)O | . | 3.9% | . | . | -1.9% | .
COC(=O)[C@@]1(Cc2ccc(F)cc2)[C@H]2c3cc(C(=O)N4CCCC4)n(CCO)c3C[C@H]2CN1C(=O)c1ccccc1 | -5.2% | ? | -20.5% | -16.7% | -21.7% | -1.8%
CCOc1cc(N2CCOCC2)c(OCC)cc1NC(=O)C1CCCC1 | 3.8% | ? | -0.6% | -17.9% | 29.1µM* | 2.6%
Fc1ccccc1N1CCN(c2ncnc3c2nc2n3CCCCC2)CC1 | . | ? | -11.0% | 3.1% | ? | .
COc1ccccc1-n1c(-c2ccc(Cl)cc2)c[nH]c1=S | 8.1% | 23.1µM* | -7.5% | -0.9% | 20.6µM* | 3.8%
CCOc1ccccc1-c1noc(CSc2nnc(-c3ccccc3)n2-c2ccc(F)cc2)n1 | . | 11.6µM* | -1.3% | -8.4% | 13µM* | .
COc1ccc(/C=N/NC(=O)c2nnn(-c3nonc3N)c2-c2cccc(OC)c2)cc1 | 13.2% | -4.5% | 14.2% | -3.3% | 12.4% | -0.7%
CCCCn1c(SCc2ccccc2C#N)nc2c(sc3ccccc32)c1=O | . | -21.2% | -17.1% | -34.2% | ? | .
CCCNS(=O)(=O)c1cccc(C(=O)NNC(=O)c2cc(C)oc2C)c1 | 17.9% | -11.6% | -0.5% | -1.4% | 0.0% | 23.6%
COc1ccc(-n2cc(-c3ccccc3)c3c(Nc4ccc(OC)c(OC)c4)ncnc32)cc1 | . | ? | -5.7% | -29.1% | ? | .
Cc1nc(/N=C(\N)NC(=O)N2c3ccccc3Sc3ccccc32)nc2ccccc12 | -0.9% | ? | ? | -1.6% | ? | -1.0%
Cn1c(-c2ccccc2[N+](=O)[O-])[n+](C)c2ccccc21 | -7.4% | 13µM* | -6.3% | -15.6% | 5.8µM* | ?
O=C(CSc1n[nH]c(-c2ccccn2)n1)Nc1ccc(Cl)cc1 | ? | 6.51µM* | -20.6% | -1.3% | 4.61µM* | ?
O=C(NCc1ccccn1)[C@@H]1CCCN1C(=O)[C@@H]1CCCN1 | 15.6% | -19.7% | . | . | -14.9% | -7.5%
O=C(Nc1nc2ccccc2s1)Nc1ccc(F)cc1F | -9.2% | -20.0% | -1.2% | -7.8% | -20.3% | -22.6%
Cc1[nH]n(C2=NCCS2)c(=O)c1N=Nc1cccc(C(F)(F)F)c1 | ? | 3.66µM* | ? | -12.9% | 2.59µM* | ?
COc1ccc(CNC(=O)c2cccc3c(-c4ccc(F)c(F)c4)coc23)cc1OC | ? | 20.6µM* | -25.2% | -22.1% | 11.6µM* | 16.4µM*
SMILES | HT1080-NT tox | DT40 TDP1 CPT | TGFb SMAD3 inh | HepG2 viability | DT40 TDP1 no CPT | HT1080 IDH1KD tx
O=C(Nc1ccccc1)Nc1cc(OCC(F)(F)F)cc(OCC(F)(F)F)c1 | 6.51µM* | 4.11µM* | ? | 11.2µM* | 2.91µM* | 7.31µM*
COC(=O)[C@H](Cc1ccccc1)NC(=O)N1CCCCCC1 | 7.4% | -9.8% | 1.5% | -2.3% | 10.8% | 8.4%
CCC(C)Nc1ccc(NC(C)CC)cc1 (stereo unspecified) | 3.66µM* | 4.11µM* | 11.2µM*! | 12.6µM*! | -85.5% | 9.2µM*
Cc1csc(NC(=O)c2ccc(Cn3nc(C)c(Br)c3C)o2)n1 | ? | ? | ? | -5.0% | 20.6µM* | -33.7%
COc1cccc(/C=N/Nc2nc3ccccc3[nH]2)c1O | ? | 18.4µM* | 3.16µM* | -76.4% | 23.1µM* | 11.6µM*
COc1cc(NC(=O)c2cc(-c3ccco3)on2)cc(OC)c1OC | -7.3% | ? | -4.6% | -16.5% | ? | 0.7%
Cc1ccc(O)c(C(=O)/C=C/c2ccc3c(c2)OCCCO3)c1 | ? | ? | ? | -136.2% | ? | ?
COCC1CCN(C(=O)c2cc(COc3ccccc3SC)on2)C1 (stereo unspecified) | -4.1% | ? | 0.0% | 2.6% | -19.3% | 0.1%
Cc1ccc(NC(=O)CSCc2cnn(-c3ccccc3)c2-n2cccc2)c(C)c1 | . | ? | . | -29.6% | 16.4µM* | .
CC(=O)Nc1ccc(NC(=O)C2(C)Cc3c(-c4ccc5c(c4)OCO5)ccnc3O2)cc1 (stereo unspecified) | -11.0% | 0.6% | 14.3% | -8.8% | -8.6% | -17.4%
CN(Cc1ccccc1)C(=O)COC(=O)CCNC(=O)c1ccccc1Cl | 11.0% | -5.3% | 1.1% | 14.6% | 2.9% | 15.0%
CSc1ncccc1C(=O)Nc1ccccc1N1CCOCC1 | 6.1% | -2.3% | ? | 4.7% | 9.4% | -5.0%
COc1ccc(-c2cc(C(=O)NCc3ccc(F)cc3)no2)cc1 | . | -14.4% | 13.6% | -8.1% | -16.9% | .
CC(=O)Nc1cc(-c2ccccc2N(C)C)cn2c(-c3cccc(C(F)(F)F)c3)cnc12 | ? | ? | ? | -86.2% | ? | ?
COc1ccc(S(=O)(=O)NCc2ccc(C(=O)N3CCN(Cc4ccccc4)CC3)cc2)cc1 | -2.4% | ? | ? | -15.2% | -25.2% | -15.4%
